According to PubChem BioAssay:
Active and inactive are the calls of the source.

Tests used:
[1] = tested on: Plasmodium falciparum Sir2 (PF13_0152, Sir2A); assay: Plasmodium falciparum Sir2A binding compounds – biochemical, small-molecule microarray, 635 nm fluorescence, primary screen (AID 1098); conditions: fluorescence 635 nm, higher = more signal;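 further: score merges spot fluorescence intensity with its signal-to-noise ratio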
[2] = probe aDKK1 binding to arrayed compounds – biochemical, biotinylated probe, 635/667 nm fluorescence, primary screen (AID 1099); conditions: small-molecule microarray, higher = more signal;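 further: score merges 667nm spot fluorescence with signal to noise across triplicate slides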
[3] = probe aCHRDL2 binding to arrayed compounds – biochemical, biotinylated probe, 635/667 nm fluorescence, primary screen (AID 1100); conditions: small-molecule microarray, higher = more signal
[4] = change in splice reporter luminescence, either direction, cell-based, HEK293, spliceosome inhibition project, primary screen (AID 1101); conditions: HEK293 splicing luciferase reporter, 24 h, higher = more signal, called active from +8 up or from −8 down;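 further: HEK293 cells carrying a splicing-competent luciferase reporter gene; test concentration not given here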
[5] = biological target: Fibroblast growth factor 10 (Homo sapiens) (UniProt O15520); assay: compounds binding fibroblast growth factor 10 – biochemical, small-molecule microarray, 635 nm fluorescence, primary screen (AID 1102); conditions: FGF10 binding, fluorescence 635 nm, higher = more signal
[6] = tested on: glycogen synthase kinase-3 (GSK3A per assay name; protocol says GSK3B); assay: compounds binding glycogen synthase kinase-3 – biochemical, small-molecule microarray, 635 nm fluorescence, GSK3A, primary screen (AID 1103); conditions: fluorescence 635 nm, higher = more signal; further: the record names both GSK3A and GSK3B
[7] = biological target: Epidermal growth factor receptor (Homo sapiens) (UniProt P00533); assay: compounds binding epidermal growth factor receptor – biochemical, small-molecule microarray, 635 nm fluorescence, primary screen (AID 1104); conditions: EGFR binding, higher = more signal;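 further: score merges 667 nm emission intensity with spot signal to noise over triplicate slides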
[8] = biological target: Follistatin-related protein 3 (Homo sapiens) (UniProt O95633); assay: compounds binding follistatin-related protein 3 – biochemical, small-molecule microarray, 635 nm fluorescence, primary screen (AID 1105); conditions: FSTL3 binding, higher = more signal;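 further: score merges emission near 667 nm and signal to noise per printed spot across three slides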
[9] = biological target: Dickkopf-related protein 1 (Homo sapiens) (UniProt O94907); assay: small molecules binding DKK1 protein – biochemical, small-molecule microarray, 635 nm fluorescence scan, primary screen (AID 1106); conditions: higher = more signal;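 further: score merges emission near 667 nm with signal to noise over three replicate slides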
[10] = tested on: Inhibin beta A chain (activin A); assay: small molecules binding activin A – biochemical, small-molecule microarray, 635 nm fluorescence scan, primary screen (AID 1107); conditions: INHBA, higher = more signal;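 further: mouse activin A protein probed at 4.33 µg/mL on printed slides; score merges bound-protein fluorescence near 667 nm with spot signal-to-noise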
[11] = tested on: Human papillomavirus type 1a protein E7 (residues 44-93); assay: small molecules binding HPV E7 44-93 – biochemical, small-molecule microarray, residues 44-93, 635 nm fluorescence, primary screen (AID 1108); conditions: fluorescence 635 nm, higher = more signal;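 further: E7 fragment applied at 1 µg/mL in TBST for 1 h at 4 C; score combines spot fluorescence with its signal to noise ratio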
[12] = hepatitis C replication reporter changes, two-sided – Huh7 cells, luciferase reporter, HCV replication inhibitor project, primary screen (AID 1109); conditions: Huh7 HCV replicon luciferase reporter, 48 h; higher = more signal;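 further: huh7 hepatoma cells harbouring a luciferase neomycin HCV replicon reporter; luciferase luminescence as measure of HCV replicon replication; test concentration not given here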
[13] = biological target: Left-right determination factor 2 (Homo sapiens) (UniProt O00292); assay: small molecules binding LEFTY2 protein – biochemical, small-molecule microarray, 635 nm fluorescence scan, primary screen (AID 1110); conditions: higher = more signal
[14] = biological target: Calmodulin-1 (Homo sapiens) (UniProt P0DP23); assay: small molecules binding calmodulin-1 with EGTA – biochemical, small-molecule microarray, Cy5-labelled CALM1, profiling panel (AID 1111); conditions: Cy5-CALM1 binding fluorescence, higher = more signal;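 further: labelled calmodulin applied in Tris saline Tween buffer holding calcium plus EGTA and DTT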
[15] = biological target: Calmodulin-1 (Homo sapiens) (UniProt P0DP23); assay: small molecules binding Ca-loaded calmodulin-1 – biochemical, small-molecule microarray, Cy5-labelled CALM1, plus calcium, artefact control for SMM control-protein annotation, profiling panel (AID 1112); conditions: Cy5-CALM1 binding fluorescence, higher = more signal;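 further: score merges spot fluorescence with signal to noise from triplicate slides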
[16] = probe aWnt5a binding to arrayed compounds – biochemical, biotinylated probe, 635/667 nm fluorescence, primary screen (AID 1113); conditions: small-molecule microarray, higher = more signal;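 further: score merges 667 nm fluorescence intensity with signal-to-noise per printed feature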
[17] = probe aShh binding to arrayed compounds – biochemical, biotinylated probe, 635/667 nm fluorescence, primary screen (AID 1114); conditions: small-molecule microarray, higher = more signal;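 further: probe is biotin-labelled aShh protein from a stem cell growth factor screen; measures binding of labelled protein to compounds printed on the slide; score merges feature fluorescence at 667 nm with signal-to-noise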
[18] = probe aNog binding to arrayed compounds – biochemical, biotinylated probe, 635/667 nm fluorescence, primary screen (AID 1115); conditions: small-molecule microarray, higher = more signal;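 further: probe is biotinylated aNog protein used at 0.15 µg/mL for 1 h at 4 C; z-score combines 667 nm fluorescence of each spot with its signal to noise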
[19] = biological target: Torsin-1A-interacting protein 1 (Homo sapiens) (UniProt Q5JTV8); assay: compound microarray binding of lysate hLAP1 – cell lysate, small-molecule microarray, COS7 lysate, 635/667 nm fluorescence, primary screen (AID 1116); conditions: 635 nm fluorescence, higher = more signal
[20] = biological target: Alpha-bungarotoxin (Bungarus multicinctus) (UniProt P60615); assay: compounds binding labelled alpha-BTX control protein – biochemical, small-molecule microarray, Alexa647 label, 635/667 nm fluorescence, artefact control for SMM control protein annotation, profiling panel (AID 1117); conditions: alpha-BTX-A647 binding fluorescence, higher = more signal
Alpha-bungarotoxin (Bungarus multicinctus), sequence (P60615 whole entry, looked up): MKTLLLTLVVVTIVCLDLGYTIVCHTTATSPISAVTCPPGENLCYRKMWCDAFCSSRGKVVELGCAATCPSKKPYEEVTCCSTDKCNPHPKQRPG

Fibroblast growth factor 10 (Homo sapiens), sequence (O15520 whole entry, looked up): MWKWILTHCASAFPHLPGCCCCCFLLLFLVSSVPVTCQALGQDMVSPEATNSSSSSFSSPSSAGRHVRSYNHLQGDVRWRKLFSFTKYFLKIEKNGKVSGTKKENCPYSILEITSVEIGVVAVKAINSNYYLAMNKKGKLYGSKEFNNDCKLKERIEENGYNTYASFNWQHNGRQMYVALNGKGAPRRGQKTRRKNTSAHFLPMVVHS
Epidermal growth factor receptor (Homo sapiens), sequence (P00533 whole entry, looked up): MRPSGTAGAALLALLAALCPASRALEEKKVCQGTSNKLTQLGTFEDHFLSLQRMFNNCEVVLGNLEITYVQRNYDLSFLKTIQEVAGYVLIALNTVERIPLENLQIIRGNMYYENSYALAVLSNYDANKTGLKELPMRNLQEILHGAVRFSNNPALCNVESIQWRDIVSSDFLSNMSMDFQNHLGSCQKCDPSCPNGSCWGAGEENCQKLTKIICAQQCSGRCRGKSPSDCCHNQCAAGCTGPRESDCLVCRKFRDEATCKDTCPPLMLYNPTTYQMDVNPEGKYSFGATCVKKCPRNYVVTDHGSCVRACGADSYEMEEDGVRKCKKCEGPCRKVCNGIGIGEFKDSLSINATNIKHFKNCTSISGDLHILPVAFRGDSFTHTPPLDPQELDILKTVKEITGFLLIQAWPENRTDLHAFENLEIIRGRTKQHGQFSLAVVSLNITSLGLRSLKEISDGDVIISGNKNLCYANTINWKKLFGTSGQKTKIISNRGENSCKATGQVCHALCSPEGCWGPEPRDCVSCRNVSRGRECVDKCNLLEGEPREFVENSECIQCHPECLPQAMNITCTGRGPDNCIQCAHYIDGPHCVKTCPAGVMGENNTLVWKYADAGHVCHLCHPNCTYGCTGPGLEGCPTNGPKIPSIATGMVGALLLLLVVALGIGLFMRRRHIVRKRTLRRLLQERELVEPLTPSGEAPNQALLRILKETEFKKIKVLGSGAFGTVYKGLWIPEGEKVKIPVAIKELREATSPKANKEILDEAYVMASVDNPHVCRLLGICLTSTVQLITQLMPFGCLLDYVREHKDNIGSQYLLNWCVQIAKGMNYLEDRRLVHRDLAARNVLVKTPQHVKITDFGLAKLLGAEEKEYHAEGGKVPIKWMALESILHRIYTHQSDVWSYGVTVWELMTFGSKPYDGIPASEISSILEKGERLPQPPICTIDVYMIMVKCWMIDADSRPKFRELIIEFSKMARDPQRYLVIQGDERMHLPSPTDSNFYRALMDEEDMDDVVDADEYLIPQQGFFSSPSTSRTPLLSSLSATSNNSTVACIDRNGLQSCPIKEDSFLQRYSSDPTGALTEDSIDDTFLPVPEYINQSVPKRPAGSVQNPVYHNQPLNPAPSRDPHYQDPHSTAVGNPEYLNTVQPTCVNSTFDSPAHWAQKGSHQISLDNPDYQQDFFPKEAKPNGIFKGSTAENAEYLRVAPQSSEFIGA
Torsin-1A-interacting protein 1 (Homo sapiens), sequence (Q5JTV8 whole entry, looked up): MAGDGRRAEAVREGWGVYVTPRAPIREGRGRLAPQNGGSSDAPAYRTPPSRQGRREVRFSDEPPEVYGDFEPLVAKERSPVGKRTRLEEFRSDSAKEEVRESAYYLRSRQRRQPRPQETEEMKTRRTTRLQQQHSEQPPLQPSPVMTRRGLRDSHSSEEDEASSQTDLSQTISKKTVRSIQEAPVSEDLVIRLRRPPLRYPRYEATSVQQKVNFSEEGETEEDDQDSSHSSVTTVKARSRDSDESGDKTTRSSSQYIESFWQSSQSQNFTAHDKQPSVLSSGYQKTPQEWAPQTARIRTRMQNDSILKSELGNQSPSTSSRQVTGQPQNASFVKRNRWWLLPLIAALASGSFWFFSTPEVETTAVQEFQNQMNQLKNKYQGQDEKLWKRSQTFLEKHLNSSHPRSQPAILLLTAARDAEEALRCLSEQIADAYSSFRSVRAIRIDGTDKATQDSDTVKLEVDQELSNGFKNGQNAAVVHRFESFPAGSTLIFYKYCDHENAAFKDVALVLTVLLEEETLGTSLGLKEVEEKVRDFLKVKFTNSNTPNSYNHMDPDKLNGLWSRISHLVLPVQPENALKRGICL
Left-right determination factor 2 (Homo sapiens), sequence (O00292 whole entry, looked up): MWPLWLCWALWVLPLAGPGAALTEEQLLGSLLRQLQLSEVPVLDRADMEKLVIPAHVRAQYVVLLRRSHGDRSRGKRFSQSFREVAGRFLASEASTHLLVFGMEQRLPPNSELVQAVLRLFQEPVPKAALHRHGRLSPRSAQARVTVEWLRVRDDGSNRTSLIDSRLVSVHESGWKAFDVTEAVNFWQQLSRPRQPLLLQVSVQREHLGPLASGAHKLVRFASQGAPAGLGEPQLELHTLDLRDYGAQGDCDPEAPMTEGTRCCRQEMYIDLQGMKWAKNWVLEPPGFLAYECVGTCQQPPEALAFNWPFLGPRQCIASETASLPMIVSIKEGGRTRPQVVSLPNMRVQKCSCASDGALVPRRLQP
Dickkopf-related protein 1 (Homo sapiens), sequence (O94907 whole entry, looked up): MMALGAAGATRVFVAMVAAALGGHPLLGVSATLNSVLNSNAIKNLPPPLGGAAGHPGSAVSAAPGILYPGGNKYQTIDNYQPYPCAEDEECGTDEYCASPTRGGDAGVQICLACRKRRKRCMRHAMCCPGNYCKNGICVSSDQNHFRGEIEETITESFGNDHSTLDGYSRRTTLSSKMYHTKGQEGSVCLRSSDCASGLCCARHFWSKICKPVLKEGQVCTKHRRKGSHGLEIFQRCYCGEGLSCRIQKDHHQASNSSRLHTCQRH
Follistatin-related protein 3 (Homo sapiens), sequence (O95633 whole entry, looked up): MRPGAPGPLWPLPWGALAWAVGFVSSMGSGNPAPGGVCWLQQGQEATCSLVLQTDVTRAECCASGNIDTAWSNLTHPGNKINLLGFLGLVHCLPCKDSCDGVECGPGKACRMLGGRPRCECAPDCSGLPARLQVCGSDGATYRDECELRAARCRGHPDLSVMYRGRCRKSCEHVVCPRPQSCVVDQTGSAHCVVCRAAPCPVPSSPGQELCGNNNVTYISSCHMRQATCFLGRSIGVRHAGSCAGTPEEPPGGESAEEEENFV

Compound `C=CCNC(=O)[C@@H]1[C@H]2C(=O)O[C@H](c3ccccc3)[C@H](c3ccccc3)N2[C@H](c2ccc(OCCO)cc2)[C@@]12C(=O)Nc1ccc(C#Cc3ccc(OC)cc3)cc12` has a composite z-score [1] of 1.28, a composite z-score [2] of 0.707 and a composite z-score [3] of 0.792. The z-score [4] was -0.476 (inactive), the composite z-score [5] was 0.939 and the composite z-score [6] was 1.29. For the same compound, the composite z-score [7] was 0.641, the composite z-score [8] was 1.25 and the composite z-score [9] was 1.07. It also gave a composite z-score [10] of 0.746, a composite z-score [11] of 0.14 and a z-score [12] of -1.87. It also gave a composite z-score [13] of 0.849, a composite z-score [14] of 1.63 and a composite z-score [15] of 0.0791. The composite z-score [16] was 0.0597, the composite z-score [17] was 0.366 and the composite z-score [18] was 0.201. The composite z-score [19] was 0.781 and the composite z-score [20] was 2.88.
Compound `[N-]=[N+]=NCc1ccccc1[C@@H]1OC(c2ccc(OCCCO)cc2)=N[C@]1(CCS(=O)(=O)c1ccccc1)C(=O)NCCN1CCOCC1` has a composite z-score [1] of 0.916, a composite z-score [2] of 0.934 and a composite z-score [3] of 0.952. For the same compound, the z-score [4] was -0.406 (inactive), the composite z-score [5] was 1.42 and the composite z-score [6] was 1.05. The composite z-score [7] was 0.778, the composite z-score [8] was 1.46 and the composite z-score [9] was 0.535. The composite z-score [10] was 0.745, the composite z-score [11] was 1.5 and the z-score [12] was -0.351. It also gave a composite z-score [13] of 0.623, a composite z-score [14] of 1.65 and a composite z-score [15] of -0.173. The composite z-score [16] was 0.132, the composite z-score [17] was 0.323 and the composite z-score [18] was 1.17. The composite z-score [19] was 2.04 and the composite z-score [20] was 1.95.
Compound `CCC(CC)C(O)C1C=CC2C(=O)N(C)C(=O)C2N1Nc1ccccc1` (stereo not given) has a composite z-score [1] of 0.695, a composite z-score [2] of 0.332 and a composite z-score [3] of 0.9. The z-score [4] was 0.464 (inactive), the composite z-score [5] was 0.603 and the composite z-score [6] was 0.499. It also gave a composite z-score [7] of 0.0611, a composite z-score [8] of 0.698 and a composite z-score [9] of 0.371. For the same compound, the composite z-score [10] was 0.867, the composite z-score [11] was 0.948 and the z-score [12] was 0.347. It also gave a composite z-score [13] of -0.054, a composite z-score [14] of 1.44 and a composite z-score [15] of 0.463. For the same compound, the composite z-score [16] was -0.0863, the composite z-score [17] was 0.128 and the composite z-score [18] was 1.09. It also gave a composite z-score [19] of 1.64 and a composite z-score [20] of 1.04.
Compound `C=CCOC(=O)[C@@H]1[C@H]2C(=O)O[C@H](c3ccccc3)[C@H](c3ccccc3)N2[C@H](c2ccc(OCCOC(=O)[C@@H]3C[C@@H]4C(=O)N5CCC[C@H]5C(=O)N4[C@@H]3c3ccc(O)cc3)cc2)[C@@]12C(=O)Nc1ccc(I)cc12` has a composite z-score [1] of 0.544, a composite z-score [2] of -0.627 and a composite z-score [3] of -0.257. For the same compound, the z-score [4] was -1.98 (inactive), the composite z-score [5] was 0.624 and the composite z-score [6] was 1.3. The composite z-score [7] was 0.555, the composite z-score [8] was 0.913 and the composite z-score [9] was 0.794. For the same compound, the composite z-score [10] was -0.495, the composite z-score [11] was 1.33 and the z-score [12] was -0.64. The composite z-score [13] was 0.761, the composite z-score [14] was 2.06 and the composite z-score [15] was 0.481. For the same compound, the composite z-score [16] was -0.145, the composite z-score [17] was -0.0793 and the composite z-score [18] was -0.331. It also gave a composite z-score [19] of 1.4 and a composite z-score [20] of 0.327.
